Data taken from PubChem BioAssay (EPA / NIEHS).
Several values for one entry are separate records, joined by “and”; a condition that tells them apart may be missing. Equal entries are not always repeated. Results filed as inconclusive are left out. The source holds several records for some structures; these can differ, active in one and inactive in another. Activity calls are given as the source filed them. Rule for the calls, unless noted: active = hit-call score of the fitted dose curve at least 0.9, where 1 is the maximum; inconclusive = response in the unintended direction; inactive = score below 0.9.

Tests used:
[1] = system: chicken Androgen Receptor (AR), gene 422165; assay: ATG_chAR_XSP2: Attagene TRANS-FACTORIAL Multi-Species (XSP2) HepG2 Assay for chicken Androgen Receptor (AR) (AID 2283819);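 note: hits raise reporter mRNA above DMSO so potency is for activation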
In short: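 Readout is reporter mRNA induction via RT-PCR/capillary electrophoresis after 24 h chemical exposure, positive direction relative to DMSO. Transiently transfected HepG2 express chimeric chicken AR–GAL4; AR stimulated by 3 nM 6-alpha-fluorotestosterone and 1.5 nM norgestrel.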

[2] = system: frog Estrogen Receptor (ER), gene 398734; assay: ATG_frER1_XSP2: Attagene TRANS-FACTORIAL Multi-Species (XSP2) HepG2 Assay for frog Estrogen Receptor (ER) (AID 2283821);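 note: hits raise reporter mRNA above DMSO baseline so potency means agonist or activator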
In short: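 HepG2 cells transiently transfected with multiplexed GAL4-UAS reporter units expressing chimeric NR-Gal4 proteins (TRANS format) were dosed for 24 h. Reporter mRNA was quantified by RT-PCR, FAM primer extension, HpaI digestion and capillary electrophoresis; gain of signal relative to DMSO.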

[3] = ATG_M_19_XSP2: Attagene TRANS-FACTORIAL Multi-Species (XSP2) HepG2 Assay for M32 Transcription Factor (Internal Marker) (AID 2283822)
In short: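 Internal background marker in a multi-species nuclear receptor TRANS panel: transfected HepG2 cells exposed 24 h, with 3 nM 6-alpha-fluorotestosterone and 1.5 nM norgestrel present. Readout is RT-PCR of reporter transcripts resolved by capillary electrophoresis, gain-of-signal versus DMSO.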

[4] = system: zebrafish Estrogen Receptor (ER2b), gene 317733; assay: ATG_zfER2b_XSP2: Attagene TRANS-FACTORIAL Multi-Species (XSP2) HepG2 Assay for zebrafish Estrogen Receptor (ER2b) (AID 2283823);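 note: fitted upward as reporter gain over DMSO so potency reflects activation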
In short: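 Transfect HepG2 with GAL4-UAS reporter constructs; dose chemicals, 24 h; isolate RNA, RT-PCR, FAM-label, HpaI digest; capillary electrophoresis. Gain-of-signal vs DMSO.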

[5] = system: frog Androgen Receptor (AR), gene 399456; assay: ATG_frAR_XSP2: Attagene TRANS-FACTORIAL Multi-Species (XSP2) HepG2 Assay for frog Androgen Receptor (AR) (AID 2283824);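 note: reporter mRNA from GAL4-UAS units driven by Xenopus AR-Gal4 chimera; actives raise reporter signal above DMSO so AC50 reflects agonist-like induction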
In short: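 Reporter transcript induction, read by RT-PCR with fluorescent capillary electrophoresis, in human liver HepG2 cells carrying an exogenous Xenopus AR-Gal4 fusion and GAL4-driven reporters; chemical exposure 24 hours, activity scored upward against DMSO controls.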

[6] = system: frog Estrogen Receptor (ER2), gene 100174814; assay: ATG_frER2_XSP2: Attagene TRANS-FACTORIAL Multi-Species (XSP2) HepG2 Assay for frog Estrogen Receptor (ER2) (AID 2283828)
In short: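 Read-out: reporter transcript levels by RT-PCR with 6-FAM primer extension, HpaI digestion and capillary electrophoresis, scored as induction over DMSO control. Transfected HepG2 carrying Xenopus ER2–GAL4 chimera; compounds incubated 24 h.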

[7] = biological target: Peroxisome proliferator-activated receptor gamma (Homo sapiens) (UniProt P37231); assay: ATG_hPPARg_XSP2: Attagene TRANS-FACTORIAL Multi-Species (XSP2) HepG2 Assay for human Peroxisome Proliferator-activated Receptor gamma (PPARg) (AID 2283829);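 note: actives raise reporter mRNA above DMSO so AC50 reflects PPARg activation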
Chain of Peroxisome proliferator-activated receptor gamma (Homo sapiens) (P37231 whole entry, looked up, the tested form may be a part): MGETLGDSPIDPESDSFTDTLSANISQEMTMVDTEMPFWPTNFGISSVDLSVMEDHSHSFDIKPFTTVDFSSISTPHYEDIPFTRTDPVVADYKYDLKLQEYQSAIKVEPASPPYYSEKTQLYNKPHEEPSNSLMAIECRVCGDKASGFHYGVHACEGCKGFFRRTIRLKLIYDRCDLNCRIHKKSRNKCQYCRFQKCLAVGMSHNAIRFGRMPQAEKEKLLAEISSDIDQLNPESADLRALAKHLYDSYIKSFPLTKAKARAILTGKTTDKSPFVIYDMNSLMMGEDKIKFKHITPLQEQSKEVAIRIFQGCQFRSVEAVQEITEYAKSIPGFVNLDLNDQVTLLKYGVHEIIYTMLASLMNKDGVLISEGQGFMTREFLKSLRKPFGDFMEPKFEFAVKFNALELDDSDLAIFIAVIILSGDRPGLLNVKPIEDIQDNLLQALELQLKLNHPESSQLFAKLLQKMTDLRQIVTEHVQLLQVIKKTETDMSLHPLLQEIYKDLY
In short: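 Transient MRTU transfection, HepG2; TRANS format (exogenous NR-Gal4 chimeras). 24 h chemical exposure with 3 nM 6-alpha-fluorotestosterone and 1.5 nM norgestrel present. Readout: reporter mRNA via RT-PCR/CE fluorescence, up-direction vs DMSO.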

[8] = biological target: mouse Peroxisome Proliferator-activated Receptor gamma (PPARg), Pparg (gene 19016) (UniProt P37238); assay: ATG_mPPARg_XSP2: Attagene TRANS-FACTORIAL Multi-Species (XSP2) HepG2 Assay for mouse Peroxisome Proliferator-activated Receptor gamma (PPARg) (AID 2283830);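 note: hits are gains in reporter mRNA above DMSO so AC50 marks activation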
Chain of mouse Peroxisome Proliferator-activated Receptor gamma (PPARg), Pparg (gene 19016) (P37238 whole entry, looked up, the tested form may be a part): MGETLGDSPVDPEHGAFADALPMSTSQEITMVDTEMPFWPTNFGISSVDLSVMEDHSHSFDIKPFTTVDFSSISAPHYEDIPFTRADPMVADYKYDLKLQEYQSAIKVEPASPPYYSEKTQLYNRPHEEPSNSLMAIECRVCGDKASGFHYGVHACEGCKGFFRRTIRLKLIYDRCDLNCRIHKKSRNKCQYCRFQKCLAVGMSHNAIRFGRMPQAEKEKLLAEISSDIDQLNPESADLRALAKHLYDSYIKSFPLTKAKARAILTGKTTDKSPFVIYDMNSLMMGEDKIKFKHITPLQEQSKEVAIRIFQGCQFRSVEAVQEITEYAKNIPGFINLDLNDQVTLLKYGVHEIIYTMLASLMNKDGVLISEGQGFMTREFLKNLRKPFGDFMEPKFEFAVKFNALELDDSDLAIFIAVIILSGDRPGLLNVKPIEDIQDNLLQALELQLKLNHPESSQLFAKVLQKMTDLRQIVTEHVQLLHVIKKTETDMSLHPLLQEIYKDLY
In short: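 Multiplexed TRANS reporter readout: after 24 h chemical exposure of transfected HepG2 cells (with 3 nM 6-alpha-fluorotestosterone, 1.5 nM norgestrel present), RNA reverse-transcribed, amplified, 6-FAM-labelled and resolved by capillary electrophoresis; mouse PPARg-Gal4 induction scored against DMSO.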

[9] = biological target: Nuclear receptor subfamily 1 group I member 2 (Mus musculus) (UniProt O54915); assay: ATG_mPXR_XSP2: Attagene TRANS-FACTORIAL Multi-Species (XSP1) HepG2 Assay for mouse Pregnane X Receptor (PXR) (AID 2283831)
Chain of Nuclear receptor subfamily 1 group I member 2 (Mus musculus) (O54915 whole entry, looked up, the tested form may be a part): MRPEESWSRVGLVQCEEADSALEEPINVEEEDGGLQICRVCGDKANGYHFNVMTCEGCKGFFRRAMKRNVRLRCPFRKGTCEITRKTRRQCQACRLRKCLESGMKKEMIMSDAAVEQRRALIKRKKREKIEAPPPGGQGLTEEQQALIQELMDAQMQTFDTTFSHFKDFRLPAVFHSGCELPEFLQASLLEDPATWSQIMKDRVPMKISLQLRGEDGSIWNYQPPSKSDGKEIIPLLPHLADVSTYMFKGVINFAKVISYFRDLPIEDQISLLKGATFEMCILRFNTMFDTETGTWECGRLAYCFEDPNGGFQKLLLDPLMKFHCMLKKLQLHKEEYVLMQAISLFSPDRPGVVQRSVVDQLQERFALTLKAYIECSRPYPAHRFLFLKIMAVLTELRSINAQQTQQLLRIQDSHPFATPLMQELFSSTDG
In short: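 Transient HepG2 transfection, multiplexed GAL4-UAS reporters, NR-GAL4 chimeras. 24 h compound exposure. Readout: reporter mRNA, RT-PCR, fluorescent capillary electrophoresis; positive direction vs DMSO baseline.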

[10] = biological target: zebrafish Thyroid Hormone Receptor alpha (TRa), thraa (gene 30670) (UniProt Q98867); assay: ATG_zfTRa_XSP2: Attagene TRANS-FACTORIAL Multi-Species (XSP1) HepG2 Assay for zebrafish Thyroid Hormone Receptor alpha (TRa) (AID 2283832);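 note: actives raise zebrafish TRa-Gal4 reporter transcript above DMSO baseline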
Chain of zebrafish Thyroid Hormone Receptor alpha (TRa), thraa (gene 30670) (Q98867 whole entry, looked up, the tested form may be a part): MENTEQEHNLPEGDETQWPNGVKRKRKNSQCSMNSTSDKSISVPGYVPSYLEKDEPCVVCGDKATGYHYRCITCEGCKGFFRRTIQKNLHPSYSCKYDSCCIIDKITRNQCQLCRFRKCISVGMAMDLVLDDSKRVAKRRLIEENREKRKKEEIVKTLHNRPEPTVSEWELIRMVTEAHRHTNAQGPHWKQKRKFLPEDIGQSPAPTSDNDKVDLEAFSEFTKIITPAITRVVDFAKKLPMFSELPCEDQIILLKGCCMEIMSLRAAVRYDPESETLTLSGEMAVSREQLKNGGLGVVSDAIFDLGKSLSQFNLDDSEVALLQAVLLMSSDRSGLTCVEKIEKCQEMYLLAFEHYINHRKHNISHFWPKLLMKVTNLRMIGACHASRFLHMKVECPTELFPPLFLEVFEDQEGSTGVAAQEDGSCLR
In short: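 Readout is reporter mRNA induction, quantified by RT-PCR and capillary electrophoresis with fluorescent labelling, after 24 h compound exposure of transiently transfected HepG2 cells carrying NR-Gal4 chimera reporters. Activity fitted upward relative to DMSO.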

[11] = system: zebrafish Peroxisome Proliferator-activated Receptor gamma (PPARg), gene 557037; assay: ATG_zfPPARg_XSP2: Attagene TRANS-FACTORIAL Multi-Species (XSP2) HepG2 Assay for zebrafish Peroxisome Proliferator-activated Receptor gamma (PPARg) (AID 2283833);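 note: reporter mRNA from a zebrafish PPARg GAL4 chimera measured by RT-PCR and capillary electrophoresis; actives increase reporter signal over DMSO so AC50 reflects activation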
In short: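 Transfect HepG2 with multiplexed GAL4-UAS reporter constructs; dose chemical 24 h; isolate RNA, reverse-transcribe, PCR-amplify, label and digest reporter products; resolve by capillary electrophoresis. Activity taken as increase over DMSO.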

[12] = system: turtle Thyroid Hormone Receptor, alpha (TRa), gene 101949057; assay: ATG_trTRa_XSP2: Attagene TRANS-FACTORIAL Multi-Species (XSP1) HepG2 Assay for turtle Thyroid Hormone Receptor, alpha (TRa) (AID 2283834);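 note: hits raise reporter mRNA over the DMSO baseline so AC50 marks activators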
In short: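 Readout: reporter mRNA induction, fluorescence after RT-PCR, HpaI digestion and capillary electrophoresis. Transiently transfected HepG2, exogenous NR-Gal4 chimera driving GAL4-UAS reporter, 24 h compound exposure. Activity fitted upward relative to DMSO baseline.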

[13] = biological target: zebrafish Thyroid Hormone Receptor beta (TRb), thrb (gene 30607) (UniProt Q9PVE4); assay: ATG_zfTRb_XSP2: Attagene TRANS-FACTORIAL Multi-Species (XSP1) HepG2 Assay for zebrafish Thyroid Hormone Receptor beta (TRb) (AID 2283836)
Chain of zebrafish Thyroid Hormone Receptor beta (TRb), thrb (gene 30607) (Q9PVE4 whole entry, looked up): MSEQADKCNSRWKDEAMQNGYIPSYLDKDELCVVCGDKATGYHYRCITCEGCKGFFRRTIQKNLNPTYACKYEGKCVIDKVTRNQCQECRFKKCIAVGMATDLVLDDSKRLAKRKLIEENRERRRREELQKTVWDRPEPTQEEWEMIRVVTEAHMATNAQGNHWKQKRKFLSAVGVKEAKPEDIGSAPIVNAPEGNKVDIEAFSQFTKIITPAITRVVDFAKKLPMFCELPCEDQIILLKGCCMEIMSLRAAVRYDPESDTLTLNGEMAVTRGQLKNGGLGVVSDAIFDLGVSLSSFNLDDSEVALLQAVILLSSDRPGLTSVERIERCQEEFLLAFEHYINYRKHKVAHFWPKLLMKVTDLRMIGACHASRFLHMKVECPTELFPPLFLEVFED
In short: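 Reporter transcripts were measured by RT-PCR with fluorescent primer extension and capillary electrophoresis, 24 h after chemical dosing of transiently transfected HepG2 cells. Activity was scored as upward signal versus DMSO baseline.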

[14] = ATG_XTT_Cytotoxicity_XSP2: Cytotoxicity Assessment in the Attagene TRANS-FACTORIAL Multi-Species (XSP2) HepG2 Assay (AID 2283837)
In short: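 XTT-based cell number read-out in human HepG2 liver cells carrying transfected reporter units, measured 24 h after chemical dosing. Activity is signal loss versus DMSO baseline.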

[15] = biological target: human Thyroid hormone Receptor alpha (TRa), THRA (gene 7067) (UniProt P10827); assay: ATG_hTRa_XSP2: Attagene TRANS-FACTORIAL Multi-Species (XSP2) HepG2 Assay for human Thyroid hormone Receptor alpha (TRa) (AID 2283838)
Chain of human Thyroid hormone Receptor alpha (TRa), THRA (gene 7067) (P10827 whole entry, looked up, the tested form may be a part): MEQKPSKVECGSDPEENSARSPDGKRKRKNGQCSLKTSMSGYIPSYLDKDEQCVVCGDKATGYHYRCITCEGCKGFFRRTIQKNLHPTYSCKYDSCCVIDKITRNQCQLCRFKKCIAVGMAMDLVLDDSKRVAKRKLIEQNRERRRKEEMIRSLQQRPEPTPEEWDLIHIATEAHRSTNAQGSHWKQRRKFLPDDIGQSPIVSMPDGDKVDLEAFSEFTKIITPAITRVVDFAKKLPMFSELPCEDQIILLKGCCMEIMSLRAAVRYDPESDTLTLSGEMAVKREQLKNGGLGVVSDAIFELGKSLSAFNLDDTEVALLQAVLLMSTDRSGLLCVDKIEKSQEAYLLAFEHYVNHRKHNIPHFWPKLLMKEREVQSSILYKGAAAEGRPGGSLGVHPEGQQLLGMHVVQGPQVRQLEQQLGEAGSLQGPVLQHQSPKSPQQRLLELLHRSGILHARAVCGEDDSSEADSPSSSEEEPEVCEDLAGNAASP
In short: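 Gain-of-signal in reporter mRNA, relative to DMSO, after 24 h dosing of transfected HepG2; quantitation by RT-PCR fragment analysis on capillary electrophoresis.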

[16] = biological target: frog Thyroid hormone Receptor alpha (TRa), thra-a (gene 397942) (UniProt P15204); assay: ATG_frTRa_XSP2: Attagene TRANS-FACTORIAL Multi-Species (XSP2) HepG2 Assay for frog Thyroid hormone Receptor alpha (TRa) (AID 2283839);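 for AC50: AC50 reflects induction of frog TRa-driven reporter mRNA above DMSO baseline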
Chain of frog Thyroid hormone Receptor alpha (TRa), thra-a (gene 397942) (P15204 whole entry, looked up, the tested form may be a part): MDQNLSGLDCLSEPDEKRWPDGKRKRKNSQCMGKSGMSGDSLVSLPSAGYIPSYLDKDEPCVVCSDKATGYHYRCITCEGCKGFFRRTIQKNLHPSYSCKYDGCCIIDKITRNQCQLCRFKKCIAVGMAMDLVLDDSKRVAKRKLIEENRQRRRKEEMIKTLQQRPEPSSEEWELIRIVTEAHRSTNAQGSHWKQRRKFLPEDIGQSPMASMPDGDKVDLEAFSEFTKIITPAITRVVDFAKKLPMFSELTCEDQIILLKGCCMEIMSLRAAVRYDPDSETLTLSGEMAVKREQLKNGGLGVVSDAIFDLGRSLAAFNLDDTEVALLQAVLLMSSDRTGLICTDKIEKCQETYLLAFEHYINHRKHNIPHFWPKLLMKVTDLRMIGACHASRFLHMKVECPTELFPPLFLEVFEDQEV
In short: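 Read-out: fluorescent reporter-transcript fragments resolved by capillary electrophoresis after RT-PCR and HpaI cut. Human HepG2 liver cells carry a transfected frog TRα-Gal4 chimera driving a UAS reporter; 24 h exposure, DMSO baseline, positive-direction fit.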

[17] = ATG_M_32_XSP2: Attagene TRANS-FACTORIAL Multi-Species (XSP2) HepG2 Assay for M19 Transcription Factor (Internal Marker) (AID 2283826)
In short: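 Read-out: fluorescent reporter mRNA fragments resolved by capillary electrophoresis after RT-PCR, gain-of-signal versus DMSO baseline. Cells were human HepG2 carrying transfected multi-reporter units, exposed 24 h. Medium contained 3 nM 6-alpha-fluorotestosterone plus 1.5 nM norgestrel.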

[18] = system: zebrafish Androgen Receptor (AR), gene 100005148; assay: ATG_zfAR_XSP2: Attagene TRANS-FACTORIAL Multi-Species (XSP2) HepG2 Assay for zebrafish Androgen Receptor (AR) (AID 2283825);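 note: hits raise reporter mRNA above DMSO so AC50 reflects agonist-type gain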
In short: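 After 24 h compound exposure in medium with 3 nM 6-alpha-fluorotestosterone plus 1.5 nM norgestrel, HepG2 cells carrying zebrafish AR–GAL4 reporter constructs were assessed for reporter mRNA gain by RT-PCR and capillary electrophoresis.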

[19] = biological target: Estrogen receptor (Homo sapiens) (UniProt P03372); assay: ATG_hERa_XSP2: Attagene TRANS-FACTORIAL Multi-Species (XSP2) HepG2 Assay for human Estrogen Receptor (ERa) (AID 2283827)
Chain of Estrogen receptor (Homo sapiens) (P03372 whole entry, looked up, the tested form may be a part): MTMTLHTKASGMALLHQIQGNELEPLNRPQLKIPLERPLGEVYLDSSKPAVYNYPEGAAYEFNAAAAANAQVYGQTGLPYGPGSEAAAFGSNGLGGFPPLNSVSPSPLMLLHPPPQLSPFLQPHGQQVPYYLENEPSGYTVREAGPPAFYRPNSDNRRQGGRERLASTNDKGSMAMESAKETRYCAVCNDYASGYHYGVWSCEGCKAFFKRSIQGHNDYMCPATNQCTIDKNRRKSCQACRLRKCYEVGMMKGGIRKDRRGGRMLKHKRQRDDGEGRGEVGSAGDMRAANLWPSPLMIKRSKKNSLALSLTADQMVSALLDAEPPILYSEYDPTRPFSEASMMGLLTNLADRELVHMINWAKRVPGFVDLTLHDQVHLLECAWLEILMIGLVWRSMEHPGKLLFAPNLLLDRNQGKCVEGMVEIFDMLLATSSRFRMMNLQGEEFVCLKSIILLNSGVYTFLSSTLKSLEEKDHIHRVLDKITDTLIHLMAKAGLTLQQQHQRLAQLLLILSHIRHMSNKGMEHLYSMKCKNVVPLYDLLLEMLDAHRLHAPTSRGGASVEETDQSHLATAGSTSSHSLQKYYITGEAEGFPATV
In short: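 Trans-activation of exogenous human ERa-Gal4 chimera read in HepG2 as reporter transcript after 24 h exposure; medium included 3 nM 6-alpha-fluorotestosterone and 1.5 nM norgestrel. Quantified by RT-PCR with capillary electrophoresis, positive-direction fitting against DMSO.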

[20] = ATG_M_61_XSP2: Attagene TRANS-FACTORIAL Multi-Species (XSP2) HepG2 Assay for M61 Transcription Factor (Internal Marker) (AID 2283835; active = hit-call score of the fitted dose curve at least 0.9, where 1 is the maximum; inactive = score below 0.9;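 note: active means a rise in signal above the DMSO baseline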)
In short: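 Internal background marker, read as RT-PCR/capillary-electrophoresis reporter mRNA 24 h post-dose in transiently transfected HepG2 cells. Androgen receptor stimulated with 3 nM 6-alpha-fluorotestosterone plus 1.5 nM norgestrel; gain of signal versus DMSO analysed.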

Measured: AC50

Oc1cc(Cl)c(Cl)cc1Cl
inactive: [2] | [3] | [9] | [10] | [11] | [12] | [13] | [14] | [15] | [16]
active: [1] 6.4 µM and 3.09 µM | [2] 18.8 µM | [4] 68.6 µM and 22.9 µM | [5] 5.4 µM and 2.63 µM | [6] 24.5 µM and 19.2 µM | [7] 60.1 µM and 44.2 µM | [8] 65 µM and 35 µM | [12] 21.7 µM | [15] 26.3 µM | [16] 100 µM

O=c1oc2ccccc2c(O)c1C(CC(O)c1ccc(-c2ccc(Br)cc2)cc1)c1ccccc1 (stereo not drawn)
active: [7] 1.64 µM | [8] 2.5 µM | [9] 31.6 µM | [11] 6.09 µM
inactive: [1] | [3] | [4] | [17] | [6] | [12] | [13]

[Cl][Sn]([c]1ccccc1)([c]1ccccc1)[c]1ccccc1
active: [2] 0.925 µM | [7] 0.041 µM | [8] 0.184 µM | [10] 0.925 µM
not listed: [1] | [3] | [5] | [9] | [14] | [15]
inactive: all other assays above

COCCl
inactive: [1] | [2] | [3] | [4] | [18] | [6] | [7] | [8] | [9] | [11] | [12] | [15] | [16]
active: [2] 19.8 µM | [4] 65.6 µM | [6] 61.9 µM | [9] 7.08 µM

CCOP(=S)(OCC)O/N=C(\C#N)c1ccccc1
inactive: [1] | [2] | [10] | [11] | [12] | [20] | [13] | [15] | [16]
active: [1] 17.8 µM | [4] 19 µM and 8.31 µM | [6] 16.1 µM and 2.28 µM | [7] 27.4 µM and 10.3 µM | [8] 22.4 µM and 15.5 µM | [9] 4.3 µM and 2.37 µM

CC(O)(CS(=O)(=O)c1ccc(F)cc1)C(=O)Nc1ccc(C#N)c(C(F)(F)F)c1 (stereo not drawn)
active: [4] 50.4 µM | [8] 46.2 µM | [9] 4.25 µM
inactive: [2] | [4] | [19] | [6] | [7] | [8] | [10] | [11] | [12] | [20] | [13] | [15] | [16]
